TrxR1 substrate = qHTS Assay for Substrates of Mammalian Selenoprotein Thioredoxin Reductase 1 (TrxR1): qHTS; Thioredoxin reductase 1, cytoplasmic (Rattus norvegicus), O89049; purified TrxR1 substrate turnover, NADPH consumption readout; Potency, µM (top dose mostly 114 µM); 390,000 compounds, 0.01% hits; AID 588456, 2011; further: nearly all actives have a fitted effect of over 50% in size
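Rat TrxR1, dispensed at 90 nM, was prereduced with 400 uM NADPH (final) for 5 min at ~22 deg C, then incubated with compound 15 min before 400 uM selenite. A first-read NADPH fluorescence drop versus no-compound background flagged substrates.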
rTrxR1 inhibitor = qHTS Assay for Inhibitors of Mammalian Selenoprotein Thioredoxin Reductase 1 (TrxR1): qHTS. recombinant rTrxR1, NADPH fluorescence consumption, selenite substrate. Thioredoxin reductase 1, cytoplasmic (Rattus norvegicus), O89049. AID 588453, 2011. Potency, µM (top dose mostly 114 µM), hits mostly inhibitors. 390,000 compounds, 1% hits; further: nearly all actives have a fitted effect of over 65% in size
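Rat TrxR1 (90 nM in the dispensed reagent) was pre-reduced with 400 uM NADPH for 5 min at room temperature, then incubated with compound for 15 min. After 400 uM selenite was added, NADPH fluorescence (Ex 340/Em 450 nm) was followed for 8 min.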
GALK inhibitor = qHTS Assay for Inhibitors of Human Galactokinase (GALK). P51570. Purified GALK, Kinase-Glo residual ATP luminescence. Potency, µM (series often up to 57.5 µM), usual class: inhibitors. 270,000 compounds, 0.007% hits. AID 1868, 2009
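GALK at 5 nM final was combined with compound, 35 uM ATP and 100 uM galactose in HEPES pH8.0 with MgCl2 and DTT. The reaction ran one hour at room temperature before luminescent ATP detection.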
Six1-Eya2 inh = qHTS Assay for Inhibitors of the Six1/Eya2 Interaction. AlphaScreen GST-Six1/His-Eya2 binding, biochemical; active compounds read low. activity change, % (no concentration beside the values). 360,000 compounds, 0.56% hits. AID 651725, 2012; in the data active means activity change below about -65%; inconclusive means mostly about -30% to -63%
Target sequence (O00167 whole entry, looked up): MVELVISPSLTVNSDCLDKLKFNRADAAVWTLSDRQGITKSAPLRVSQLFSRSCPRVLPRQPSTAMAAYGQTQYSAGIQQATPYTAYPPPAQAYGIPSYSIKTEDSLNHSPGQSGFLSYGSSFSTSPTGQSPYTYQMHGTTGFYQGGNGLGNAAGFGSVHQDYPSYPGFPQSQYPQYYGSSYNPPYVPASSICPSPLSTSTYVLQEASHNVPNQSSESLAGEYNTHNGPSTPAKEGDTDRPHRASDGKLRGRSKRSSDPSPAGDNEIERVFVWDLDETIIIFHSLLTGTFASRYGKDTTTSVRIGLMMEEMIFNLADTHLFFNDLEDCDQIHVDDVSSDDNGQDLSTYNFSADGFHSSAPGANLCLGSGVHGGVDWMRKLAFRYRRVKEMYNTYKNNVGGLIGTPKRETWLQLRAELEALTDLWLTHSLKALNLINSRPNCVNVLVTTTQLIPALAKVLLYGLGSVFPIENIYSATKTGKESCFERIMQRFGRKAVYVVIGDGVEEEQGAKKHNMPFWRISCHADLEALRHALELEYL
Target sequence (Q15475 whole entry, looked up): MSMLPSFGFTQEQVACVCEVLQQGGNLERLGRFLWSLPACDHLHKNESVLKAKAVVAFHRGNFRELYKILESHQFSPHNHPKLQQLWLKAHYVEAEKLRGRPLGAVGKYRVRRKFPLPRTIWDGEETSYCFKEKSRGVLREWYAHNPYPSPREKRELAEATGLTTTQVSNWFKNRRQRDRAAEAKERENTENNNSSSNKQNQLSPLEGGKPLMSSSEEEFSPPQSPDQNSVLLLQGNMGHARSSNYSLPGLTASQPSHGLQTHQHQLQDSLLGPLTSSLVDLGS
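Homogeneous AlphaScreen proximity assay pairing GST-Six1 with His-tagged Eya2 (added as 5X mix: 250 nM and 500 nM) in 50 mM Tris pH 8.0, 300 mM NaCl, 1 mM TCEP. Glutathione donor and nickel acceptor beads; 1 h, 37 °C, dark.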
CtBP-E1A inh = qHTS Assay for Inhibitors of the CtBP/E1A Interaction; AID 651724, 2012; 340,000 compounds, 0.49% hits; AlphaScreen GST-E1A/His-CtBP binding, 1536-well; active compounds read low; activity change, % (no concentration beside the values); CtBP / adenovirus E1A interaction (AlphaScreen); in the data active means activity change below about -65%; inconclusive means mostly about -30% to -63%
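GST-E1A and His-tagged CtBP (125 nM each as 5X stock) were preincubated with pin-transferred compound for 2 h at 37 °C in the dark, then glutathione donor and nickel acceptor beads were added for 1 h before AlphaScreen reading.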
Eya2 phos inh = qHTS Assay for Inhibitors of the Phosphatase Activity of Eya2 | Protein phosphatase EYA2 (Homo sapiens), O00167 | Potency, µM (doses to about 76.9 µM), actives largely listed as inhibitors | AID 488837, 2010 | 330,000 compounds, 0.006% hits | recombinant Eya2, OMFP fluorescence dephosphorylation (OMFP is methylfluorescein phosphate)
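Eya2 protein (added as 0.2 uM solution) was preincubated with compound for 10 min at ambient temperature in 50 mM HEPES pH 7.5, 50 mM NaCl, 5 uM MgCl2, 0.05% BSA, 1 mM DTT. OMFP (added at 50 uM) then reacted 10 min; fluorescence read at 485/525 nm.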
Numbers stand for hits; - = inactive; ? = inconclusive; . = no result shown; [ ] = dose if it differs, or a comment. The list is not random: actives were taken first. Their share in the collection is about 1.5%. Unless noted, the call rests on the fitted dose curve; in most records, active means well fitted curve in the direction sought with a large enough effect; inconclusive means small, poorly fitted or top-dose-only effect, or another doubt; inactive means no such curve, though single readings can be large; an effect the other way counts as inactive or inconclusive.

SMILES	TrxR1 substrate	rTrxR1 inhibitor	GALK inhibitor	Six1-Eya2 inh	CtBP-E1A inh	Eya2 phos inh
O=C(/C=C/c1ccco1)NC(=S)Nc1cccc(C(=O)O)c1	-	40µM	-	?	-	-
CCOc1ccc(C2C(=O)N(C3CCCCC3)CC(=O)N2CCc2ccccc2)cc1OC (stereo not given)	-	-	.	.	.	.
C=CCNc1nnc(SC2CC(=O)N(c3ccc(OCCC)cc3)C2=O)s1 (stereo not given)	-	7.08µM	-	-	-	-
CCSC1=NC(=O)/C(=C2/C=Cc3ccccc3N2CC)S1	-	-	-	-79.1	-74.2	-
Cc1cccc(NC(=O)CSc2cccc3cccnc23)c1C	-	-	-	?	-78.6	-
COc1ccc(/C(C)=N/Nc2ccccc2Cl)c(O)c1	-	-	-	-	-	-
CN(CC(=O)Nc1cccc(Cl)c1)S(=O)(=O)c1ccc2c(c1)n(C)c(=O)c(=O)n2C	-	25.1µM	-	-	.	-
COc1ccc(/C(C)=N/Nc2ccc(F)cc2F)c(O)c1	-	-	-	-	-72.8	-
COc1ccc(N2CC(C(=O)Nc3ccccc3-c3nc(-c4ccc(C)cc4)no3)CC2=O)cc1 (stereo not given)	-	-	.	.	.	.
CN(C)c1ccc(NC(=S)c2ccccn2)cc1	-	-	.	-88.4	-73.9	-
Cc1oc(-c2ccc(Cl)cc2)nc1CS(=O)CC(=O)NC1CC1 (stereo not given)	-	-	-	-	.	-
Cc1ccc(N2C(=O)C3C4C=CC(CNC(=S)N5CCN(c6cccc(C)c6)C(C)C5)(O4)C3C2=O)cc1 (stereo not given)	-	15.8µM	-	-	-	-
CC(=O)Nc1cccc(NC(=O)c2ccc(S(=O)(=O)NCc3ccco3)cc2)c1	.	.	.	-	-	.
COc1ccc(C)cc1NC(C)C(=O)c1c[nH]c2ccccc12 (stereo not given)	-	-	.	.	.	.
Cc1nn(-c2ccccn2)c2c1C(=O)C(Br)CC2 (stereo not given)	-	13µM	-	-	-	-
COc1ccc(NC(=O)c2cccc([N+](=O)[O-])c2)cc1	-	-	-	-	-	-
CCC(=O)N1CCc2cc(S(=O)(=O)NC(C(=O)Nc3cc(OC)cc(OC)c3)C(C)C)ccc21 (stereo not given)	-	-	.	.	.	.
O=C(Nc1ccc2oc(-c3cccnc3)nc2c1)c1ccco1	-	?	-	-	-	-
COc1ccc(S(=O)(=O)N2CCN(Cc3nc4ccc(C)cc4o3)CC2)cc1	-	-	.	.	.	.
COc1ccc(-c2cc(C(F)(F)F)nc(S(=O)(=O)CCCC(=O)Nc3cccc(O)c3)n2)cc1OC	-	?	-	-	-	-
O=[N+]([O-])c1ccc(Sc2nnnn2-c2ccccc2)nc1	-	13µM	-	-	-	-
O=C(c1ccncc1)N1CCN(c2cccc(C(F)(F)F)c2)CC1	-	-	-	-	-	-
CCCCCCCCCC[n+]1ccc(/C=C/c2c(C)[nH]c3ccccc23)cc1	-	?	.	.	.	.
Cn1c(NN)nc2sc3c(c2c1=O)CC(C)(C)OC3	-	-	-	?	-76.6	-
CNC(=O)COC(=O)c1cc(-c2ccco2)nc2ccccc12	-	10µM	-	-	-	-
SMILES	TrxR1 substrate	rTrxR1 inhibitor	GALK inhibitor	Six1-Eya2 inh	CtBP-E1A inh	Eya2 phos inh
O=C1S/C(=C\c2ccc(N3CCOCC3)o2)C(=O)N1c1ccccc1	-	4µM	-	-	.	-
CCOc1ccc(-n2c(=O)c3c(C)c(C)sc3n(CC(=O)Nc3ccc(CC)cc3)c2=O)cc1	-[2.29 µM]	-	.	.	.	.
COc1ccc(CNc2ncnc3c2[nH]c2cc(OC)c(OC)cc23)cc1	-	-	-	?	?	-
Oc1c(Cl)cc(Cl)cc1CNc1nccs1	-	-	-	-65	-83	-
Nc1c(N(CCO)C(=O)/C=C/c2ccco2)c(=O)[nH]c(=O)n1Cc1ccccc1	-	20µM	-	-	.	-
CCc1ccc(NS(=O)(=O)c2c(-c3ccccc3)csc2C(=O)OC)cc1	-	-	.	.	.	.
Cc1cccc(OCC(=O)Nc2ccccc2OCc2cc(=O)n3ccccc3n2)c1	-	-	.	.	.	.
Cc1c(Cl)cccc1-n1ncc(C(=O)Nc2ccc3c(c2)OCCO3)c1C1CCN(C(=O)OC(C)(C)C)CC1	-	-	.	.	.	.
O=C1CSC(=S)N1N=C1CCCCCC1	-	?	-	-80.0	-	-
O=C(NC1CCCC1)c1ccc2nc(-c3ccco3)c(-c3ccco3)nc2c1	-	3.16µM	-	?	-	-
CCCCN1C(=O)C(=O)N(CC(=O)Nc2ccccc2C(=O)OCC)C1=O	-	-	-	-	-98	-
C[N+]1(CC(=O)c2ccc(Oc3ccc(C(=O)C[N+]4(C)CCOCC4)cc3)cc2)CCOCC1	-	-	.	.	.	.
COc1cccc(NC(=O)CSc2ccc(-c3ccco3)nn2)c1	-	28.2µM	-	-	-	-
Cc1ccnc2nc(C(=O)Nc3nc(-c4ccccn4)cs3)nn12	-	-	-	-92	-85	-
COc1ccc(/C=C/C(=O)Nc2ccc3nc4n(c(=O)c3c2)CCCC4)cc1	-	-	-	-	-	-
CCOC(=O)C1CCN(C(=O)CS(=O)Cc2nc(-c3ccc(C)cc3)oc2C)CC1 (stereo not given)	-	14.1µM	-	-	-	-
CCC(c1nnc(SCC(=O)Nc2cc(C)on2)o1)N(C)C (stereo not given)	-	-	.	?	-91.2	-
Cc1ccc(/C=C2/SC(=O)NC2=S)o1	-	56µM	-	?	-	-
N#Cc1c(N)nc(SC2CCCCC2=O)c(C#N)c1-c1ccco1 (stereo not given)	-	-	.	-66	?	.
CSC1=C(C#N)C(c2ccccc2C)C(C#N)=C(N)N1 (stereo not given)	-	50.1µM	-	-	-	-
O=C1CSC(=S)N1/N=C/c1c(F)cccc1F	-	?	-	-	?	-
O=C1C(=C(c2ccccc2)c2ccccc2)Nc2ccccc21	-	-	-	-70.3	?	-
CCn1nnc2cc(C(=O)Nc3ccc(C)cc3Br)ccc21	-	-	.	.	.	.
Cn1c(C(=O)NCc2ccc(F)cc2)cc2c(=O)n(C)c3ccccc3c21	-	-	.	.	.	.
COc1ccc(NC(=O)CCCc2nnc3n(CCC(C)C)c(=O)c4sccc4n23)cc1Cl	-	-	.	.	.	.
COc1ccc(CN(Cc2ccccc2)C(=O)c2ccncc2)cc1COc1ccc(NC(C)=O)cc1	-	-	.	.	.	.
Oc1ccc(N=Nc2c(O)ccc3ccccc23)cc1	-	-	-	-70	-75	-
NS(=O)(=O)c1ccc(Sc2nc3ccccc3s2)c([N+](=O)[O-])c1	-	-	-	-	-	-
CSc1nnc(NC(=O)c2nc(S(=O)(=O)Cc3cccc(C)c3)ncc2Cl)s1	-	?	-	-	-	-

Screening data as filed in PubChem.
